Source: PubChem (National Center for Advancing Translational Sciences (NCATS))
Only some compounds are listed: those with a hit (about 0.43% of all), similar ones and a draw of the others.
GAA inhib: alpha-glucosidase (human) inhibition. Potency, µM (titrated, usually from 76.9 µM), for the others: at the highest dose activity change, negative = inhibition, usual class: inhibitors. 0.005% of 200,000 active. P10253. purified human GAA, 4-MU-alpha-glucoside fluorescence;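 further: potency means the concentration at half of the fitted maximal effect; plate controls were uninhibited enzyme wells for no effect and no-enzyme background for full effect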
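Activity normalized between no-enzyme (basal) and enzyme-only wells. Conditions: 4 nM human enzyme, 400 uM fluorogenic substrate, citrate/phosphate pH 5.0 with Tween-20, 20 min room temperature, compounds up to 77 uM.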
GAA glycogen mod: alters human alpha-glucosidase cleavage of glycogen | P10253 | recombinant GAA, glycogen substrate, Amplex Red glucose oxidase fluorescence | Potency, µM (top dose mostly 76.4 µM), without a hit: top-dose activity change, negative = inhibition, usual class: inhibitors | 0.38% of 300,000 active | AID 2100;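 further: potency means the concentration at half of the fitted maximal effect; 0% = full enzyme reaction and -100% = no-enzyme basal signal; the screen sought inhibitors and activators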
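Recombinant human alpha-glucosidase (4 nM final) hydrolysed bovine liver glycogen (30 ug) for 40 min at 37 C in pH 5.0 citrate/phosphate with 0.01% Tween-20. Released glucose detected by glucose oxidase/Amplex Red, Ex 573/Em 610 nm. Compounds up to 77 uM; AC50 from Hill fits.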
N370S GC: inhibits or activates N370S mutant glucocerebrosidase; AID 2101; 0.092% of 330,000 active; N370S GC spleen homogenate, 4MU-glucoside fluorescence; Potency, µM (top dose mostly 59.4 µM), for the others: at the top dose activity change, negative = inhibition, actives largely listed as inhibitors;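 further: potency means the concentration at half of the fitted maximal effect; 0% = full enzyme activity and -100% = no enzyme basal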
GLA inh pH 4.5: inhibitors of human alpha-galactosidase A at pH 4.5 | 230,000 tested, under 10 active | AID 1467 | activity change, negative = inhibition, % at 105 µM | purified enzyme, 4-MU-alpha-Gal fluorescence, pH 4.5;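 further: 0% = full activity with enzyme and -100% = basal without enzyme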
GLA spleen mod: alpha-galactosidase A (human) modulation. P06280. human spleen homogenate, 4MU-alpha-Gal fluorescence, 40 min. Potency, µM (highest dose often 80 µM), inactives show top-dose activity change, negative = inhibition, most hits filed as inhibitors. AID 2107. 0.008% of 240,000 active;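 further: potency means the concentration at half of the fitted maximal effect; 0% = enzyme with vehicle and -100% = no enzyme basal signal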
Target sequence (P06280 32-429 limits assumed): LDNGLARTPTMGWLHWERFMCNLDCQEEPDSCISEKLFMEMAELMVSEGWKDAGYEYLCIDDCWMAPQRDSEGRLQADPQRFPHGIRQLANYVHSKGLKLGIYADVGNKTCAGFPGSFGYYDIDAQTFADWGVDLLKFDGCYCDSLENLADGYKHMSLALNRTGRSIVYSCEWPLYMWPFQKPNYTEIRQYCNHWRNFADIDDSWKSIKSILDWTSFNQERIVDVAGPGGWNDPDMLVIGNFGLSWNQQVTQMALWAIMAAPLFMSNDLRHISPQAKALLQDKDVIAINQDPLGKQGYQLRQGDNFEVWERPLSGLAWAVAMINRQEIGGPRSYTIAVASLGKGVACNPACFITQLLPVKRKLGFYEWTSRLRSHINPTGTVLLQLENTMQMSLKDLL
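Human spleen homogenate (1 ug) was the enzyme source, with 4-methylumbelliferyl-alpha-D-galactopyranoside (1 mM final) in pH 5.0 citrate buffer with 0.01% Tween-20. Compounds were titrated; after 40 min at 37C, NaOH/glycine stop, 4-MU fluorescence read; AC50 from Hill fits.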
GAA spleen mod: inhibitors or activators of human alpha-glucosidase in spleen homogenate | human spleen homogenate, 4-MU-alpha-glucoside fluorescence | Potency, µM (series often up to 79.9 µM), for inactives: at the top dose activity change, negative = inhibition, hits mostly inhibitors | 0.006% of 240,000 active | AID 2112;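 further: potency means the concentration at half of the fitted maximal effect; 0% = enzyme with vehicle and -100% = no enzyme basal signal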
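Enzyme source: human spleen homogenate, 1 ug/well. Buffer 50 mM citric acid/K phosphate pH 5.0, 0.01% Tween-20. 4-MU-alpha-glucoside 1 mM; 37 C x 40 min; NaOH/glycine stop; fluorescence.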
The depositor's hits bear a star; u = inconclusive; x = not tested or not shown; [ ] = remark or other dose. The call rests on the fitted dose curve; in most records, active means well fitted curve in the direction sought with a large enough effect; inconclusive means small, poorly fitted or top-dose-only effect, or another doubt; inactive means no such curve, though single readings can be large; an effect the other way counts as inactive or inconclusive.

SMILES	GAA inhib	GAA glycogen mod	N370S GC	GLA inh pH 4.5	GLA spleen mod	GAA spleen mod
Cc1c(NC(=O)C(=O)/C=C(\O)c2ccc(Cl)cc2)c(=O)n(-c2ccccc2)n1C	-3%	u	6%	2	6%	4%
CCOC(=O)N1C(COCc2ccccc2)C=CCS1(=O)=O (stereo not given)	x	x	-12%	x	2%	-10%
C[C@@]12CC[C@H]3OC(=O)C=C3C1CC[C@@]13CC(CCC12)[C@](CO)(O[C@H]1O[C@H](CO)[C@@H](O)[C@H](O)[C@H]1O)C3 (stereo not given in full)	x	x	18µM*	x	x	x
COc1ccc(NC2CC(=O)NC2=O)cc1 (stereo not given)	-4%	11µM*	8%	14	1%	-1%
COc1ccc(OC)c(C2OCCC=CC2C)c1 (stereo not given)	x	x	-13%[12.8 µM]	x	5%[17.5 µM]	0%[17.4 µM]
COc1ccc(S(=O)(=O)Nc2c(C(=O)O)[nH]c3ccccc23)c(OC)c1	0%	3.5µM*	-6%	-19	10%	4%
Cc1ccccc1-c1nccc(Nc2ccc(F)cc2)n1	x	x	20µM*	x	-8%	-5%
COc1ccc2c(c1O)-c1ccccc1CCN(C)C2	x	-2%	22%	5	5%	4%
O=C(NCc1cccnc1)NC1(C(F)(F)F)Oc2ccccc2O1	-11%	25µM*	-6%	2	u	-5%
COc1ccc(C(=O)COC(=O)C2CC3CCCC(C2)C3=O)cc1Br (stereo not given)	x	x	0%	x	x	x
Cc1nc(Nc2ccc(O)cc2)c2c3c(sc2n1)CCCC3	-9%	14µM*	11µM*	-5	10%	8%
CC1(C)CC(O)C(C)(C)N1O (stereo not given)	-8%	16µM*	7%	-12	-16%	-10%
C/C(=N\N1CCN(C)CC1)c1ccc(Cl)c(Cl)c1	4%	28µM*	-2%	5	1%	2%
COc1cc(SC)ccc1C(=O)N1CCN(c2ccc(O)cc2)CC1	3%	4µM*	-20%	2	5%	2%
CCOc1cc(/C=C2\SC(=O)N=C2N)ccc1O	-5%	-23%	-7%	-4	6%	-2%
Oc1ccc(N2CCN(C(=S)NCCc3ccccc3)CC2)cc1	8%	25µM*	-16%	6	3%	-3%
O=C1OCC(CO)(CO)N=C1NNc1ccccc1[N+](=O)[O-]	x	u	-6%	-2	-4%	-15%
O=C(c1cc([N+](=O)[O-])cc([N+](=O)[O-])c1)N1CCOCC1	0%	11%	5%	6	-9%	-6%
S=C(Nc1ccc(Nc2ccccc2)cc1)N1CCN(c2ncccn2)CC1	2%	8.9µM*	-8%	-3	2%	-7%
S=C(NNC(=S)Nc1ccccc1)Nc1ccccc1	x	u	1%	x	x	x
COC(=O)N[C@@H](c1ccc(Br)cc1)C(C(=O)OC)C(=O)OC	x	x	0%	1	2%	-2%
COc1ccc2[nH]cc(CCNc3nc(-c4ccoc4)nc4ccccc34)c2c1	x	x	16µM*	-10	1%	-12%
CC(=O)Nc1ccc(S(=O)(=O)NNC(=O)C(=O)NNc2ccccn2)cc1	2%	u	3%	-6	-7%	-7%
CCOc1ccccc1N(CC)C(=O)c1nn(C)c2c1CSc1ccccc1-2	x	-15%[76.3 µM]	-3%	x	x	x
C(=N\Nc1nc2ccccc2[nH]1)/c1ccc2c(c1)OCO2	-7%	16µM*	-4%	-4	-2%	x
SMILES	GAA inhib	GAA glycogen mod	N370S GC	GLA inh pH 4.5	GLA spleen mod	GAA spleen mod
C/C(=N\N1CCN(C2c3ccccc3-c3ccccc32)CC1)c1ccncc1	u	28µM*	1%	3	-12%	5%
Cc1nc2cc(-c3ccccc3)nn2c(C)c1CCC(=O)N1CCN(c2ccc(F)cc2)CC1	x	-8%[76.3 µM]	x	x	x	x
COc1cccc(CNS(=O)(=O)c2ccc(S(=O)(=O)N3CCCC3)cc2)c1	1%	5µM*	7%	-13	2%	1%
Cc1ccc(C(=O)C(NC(=O)c2ccco2)Nc2sc3c(c2C(N)=O)CCCC3)cc1 (stereo not given)	-7%	25µM*	-4%	-6	-3%	-11%
COC(=O)Nc1c(-c2ccccc2)nc2ccc(Cl)cn12	x	6%[76.3 µM]	-6%	x	x	x
CCc1ccc(NC(=O)N(CCN2CCOCC2)Cc2ccc3c(c2)CCCN3CC)cc1	-2%	11µM*	-8%	-3	4%	-2%
